# Source: PubChem BioAssay (National Center for Advancing Translational Sciences (NCATS))
# HT1080-NT tox – kills 2HG-producing HT-1080-NT fibrosarcoma cells; 360,000 tested, 1.6% active; HT-1080-NT fibrosarcoma viability, CellTiter-Glo ATP luminescence, 48 h; Potency, µM (doses to about 46.1 µM), inactives show at the highest dose activity, negative = less viability, most hits filed as cytotoxic;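 note: NT is the 2HG producing partner of a matched IDH1 knockdown line; potency is the fitted concentration of half-maximal effect; 0% = DMSO-treated cells and -100% = media-only wells without cells; nearly all actives have a fitted effect of over 55% in size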
#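 Fibrosarcoma NT cells, 750 per well in 5% FBS RPMI, were exposed to compound for 48 hours. Viability: CellTiter-Glo luminescence.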
# HT1080 IDH1KD tx – kills HT-1080 cells with IDH1 knockdown. HT-1080 IDH1 knockdown viability, ATP luminescence, 48 h. Potency, µM (series often up to 46.1 µM), for inactives: at the highest dose activity, negative = toxicity, actives largely listed as cytotoxic. 360,000 tested, 2% active;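 note: potency is the fitted concentration of half-maximal effect; 0% = DMSO wells and -100% = cell-free medium wells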
#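 % activity derives from luminescence (CellTiter-Glo), normalised to DMSO and no-cell wells. HT-1080-IDH1KD cells, 750/well, had 48 h compound exposure at 37 °C.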
# DT40 TDP1 CPT – growth inhibition of DT40 Tdp1-/-;hTDP1 cells with camptothecin (screen for TDP1 inhibitors); 420,000 tested, 12% active; AID 686979; Potency, µM (series often up to 46.2 µM), inactives show top-dose activity change, negative = growth inhibition, usual class: inhibitors; chicken DT40 Tdp1-/-;hTDP1 cells + 20 nM CPT, ATP luminescence, 48 h; note: potency is the fitted concentration of half-maximal effect; nearly all actives have a fitted effect of over 55% in size
#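 Cell growth measured by CellTiter-Glo luminescence after a minimum 48 h, 37 C compound exposure with 20 nM CPT in Tdp1-knockout DT40 cells stably expressing hTDP1, seeded 400/well; qHTS titration format.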
# uPA generation – inhibitors of cell surface uPA generation; cell surface uPA generation assay, qHTS; Potency, µM (top dose mostly 38.3 µM), without a hit: top-dose activity change, negative = inhibition, hits mostly inhibitors; 330,000 tested, 0.31% active; active = well fitted inhibition curve with a large enough effect; inconclusive = small, poorly fitted or top-dose-only effect; inactive = no such curve, though single readings can be large or run the other way; tested in mouse RAW 264.7 cells; note: potency is the fitted concentration of half-maximal effect; nearly all actives have a fitted effect of over 55% in size
# TDP1 cell noCPT – qHTS for Inhibitors of human tyrosyl-DNA phosphodiesterase 1 (TDP1): qHTS in cells in absence of CPT | Potency, µM (top dose mostly 46.2 µM), for inactives: at the highest dose activity change, negative = growth inhibition, usual class: inhibitors | DT40 Tdp1-/- hTDP1 cells, no CPT, ATP luminescence, 48 h | 420,000 tested, 15% active; note: potency is the fitted concentration of half-maximal effect; nearly all actives have a fitted effect of over 55% in size
#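 Cells were dispensed at 400 per well, compounds added by pin tool, plates incubated ≥48 hr at 37 °C, then CellTiter-Glo added for 30 min at room temperature before luminescence reading. Line: DT40 Tdp1-/- complemented with hTDP1; camptothecin omitted.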
# IL1B secr inh – inhibitors of inflammasome signaling (IL-1 beta secretion). THP-1 LPS/ATP IL-1B secretion, AlphaLISA, 16 h; hits give low values. AID 743279. activity change, % at 57.5 µM. 360,000 tested, 4.7% active; in the data active = activity change below about -50%; inconclusive = mostly about -30% to -49%
#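 THP-1 cells pretreated 1 hr with compounds (up to 57.5 uM final), then stimulated with LPS (250 ng/mL final) plus ATP (1.25 mM final); secreted IL-1B measured by AlphaLISA after 16 hr, decreased signal indicating inhibition.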
# * hit, by the source's call; u = inconclusive; x = no result given; ! = not confirmed by another sample; [ ] = remark or other dose. The list is not random: actives were taken first. Their share in the collection is about 19%. Unless noted, calls come from the whole dose curve; as a rule, active = well fitted curve in the direction sought with a large enough effect; inconclusive = small, poorly fitted or top-dose-only effect, or another doubt; inactive = no such curve, though single readings can be large; an effect the other way counts as inactive or inconclusive. Unless noted, % is set by controls: 0 for no effect and ±100 for the full control effect.
SMILES,HT1080-NT tox,HT1080 IDH1KD tx,DT40 TDP1 CPT,uPA generation,TDP1 cell noCPT,IL1B secr inh
CCCN1C(=O)C(Cc2nc3ccccc3c(=O)n2CC)c2ccccc21 (configuration not stated),x,x,u,x,5.17µM*,x
COc1ccc(OC)c(-c2cc(Cl)c3c(c2)CC(CNC(=O)c2cnn4cccnc24)O3)c1 (configuration not stated),x,x,18.8%[9.04 µM],x,-14.5%,x
COc1cccc(C(C)=NNc2ccc([N+](=O)[O-])cc2[N+](=O)[O-])c1OC,9.4%,2.4%,u,x,20.6µM*,10.8
CC(=O)Nc1ccc(S(=O)(=O)N2CCC(c3nnc(-c4ccc(C)cc4)o3)CC2)cc1,12.0%,2.0%,u,3.2%,20.6µM*,-14.4
Cn1c(N)c(C(=O)COc2ccc(Cl)cc2Cl)c(=O)n(C)c1=O,-2.6%,-2.5%,u,2.6%,u,-10.1
O=C(O)c1ccc(N/N=C/c2ccc(-c3ccc(Br)cc3)o2)cc1,25.9µM*,23.1µM*,u,-1.9%,u,32.1
O=C1CN(C(=O)CSc2nnnn2C2CC2)c2ccccc2N1,1.4%,2.8%,-1.1%,-1.1%,2.5%,-15.7
Cc1c(Cl)cccc1NC(=O)Nc1cc(C(C)(C)C)on1,22.9%,-1.6%,u,10.9%,14.6µM*,-7.6
COCCN1C[C@@H](CO)O[C@@H](n2cnc3c(N4CCN(c5ccccc5)CC4)ncnc32)C1,8.0%,u,-17.3%,x,u,33.8
Cc1cccc(C(=O)NNC(=O)Nc2ccccc2)c1,14.2%,0.3%,-5.6%,8.0%,-27.4%,9.4
Cc1c(C(=O)N(C)C)sc2c1c(=O)n(-c1ccccc1C(F)(F)F)c(=O)n2Cc1cccc(F)c1,x,x,-20.3%,x,-22.6%,x
COc1ccccc1CNC(=O)Cn1c(=O)ccc2cc(S(=O)(=O)N3CCCC3)ccc21,x,x,-26.7%,x,-28.8%,x
CC1=C(C(=O)Nc2cc(C(=O)NCCC(C)C)ccc2C)SCCO1,-25.6%,-9.0%,-7.3%,1.0%,10.9%,0.0
COc1cccc2sc(Nc3nnc(-c4ccccc4Cl)o3)nc12,u,u,1.64µM*,u,1.46µM*,48.9
CN1CCN(CCc2nc3cc(NC(=O)COc4ccccc4)ccc3n2C)CC1,16.2%,19.6%,5.5%,-0.2%,-18.7%,2.8
CC(=O)N1CCC(C(=O)Nc2ccc(S(=O)(=O)NCCc3ccccc3)cc2)CC1,-4.8%,-5.4%,-2.6%,1.3%,-8.4%,0.1
CCn1c(Sc2ccc([N+](=O)[O-])cn2)nnc1-c1ccco1,11.6µM*,18.4µM*,1.64µM*,-13.2%,2.06µM*,-81.7*
CSc1ccc(CN2CCC(Oc3ccc(C(=O)N4CCCC4)cc3)CC2)cc1,u,-27.4%,-20.3%,-7.1%,u,1.2
OCCNC(=S)Nc1ccc(Cl)c(Cl)c1,2.6%,-16.9%,5.7%,-1.1%,-18.3%,3.2
CCCCN(CC)CCCNC(=O)c1cc2c(=O)[nH]c3ccccc3c2s1,u,u,u,-2.3%,23.1µM*,-73.2*
C/C(N)=C(/C#N)C(=O)COC(=O)[C@@H](NC(=O)c1ccccc1Cl)C(C)C,-2.3%,3.4%,0.7%,8.4%,15.3%,45.4
NC(=O)c1sc2nnc(-c3ccccc3)c(-c3ccccc3)c2c1N,2.5%,-6.3%,u,-0.6%,14.6µM*,-15.3
Cc1ccccc1NC(=O)CSc1nc2ccc(NC(=O)COc3ccccc3F)cc2s1,x,x,13µM*,x,10.3µM*,x
CCc1ccc(C(=O)COC(=O)C(NC(=O)C2CCC(C)CC2)C(C)C)cc1 (configuration not stated),x,x,-18.7%,x,u,x
O=C(NCC(O)CO)c1c(I)c(C(=O)NCC(O)CO)c(I)c(N(CCO)C(=O)CO)c1I (configuration not stated),x,x,-1.3%[21.1 µM],x,-11.3%[21.1 µM],x
SMILES,HT1080-NT tox,HT1080 IDH1KD tx,DT40 TDP1 CPT,uPA generation,TDP1 cell noCPT,IL1B secr inh
Nc1nc2ncccc2cc1C(=O)NCCc1cccs1,-13.5%,14.6µM*,23.1µM*,x,13µM*,3.3
O=C(NCc1cccs1)c1ccc2sc([C@@H]3O[C@H](CO)[C@H](O)[C@H](O)[C@H]3O)nc2c1,20.0%,13.7%,-18.2%,x,0.1%,40.8
O=C(NCCn1cc(SCc2ccc(F)cc2)c2ccccc21)c1ccccc1F,u,u,u,u,16.4µM*,u
N#CCCN1CCN(C(=S)c2ccc(-c3ccc(Cl)c(Cl)c3)o2)CC1,u,u,25.9µM*,7.8%,u,-53.4*
CCOc1ccc(/C=N/Nc2ccccn2)cc1,-2.2%,-24.1%,u,6.31µM*,u,-12.1
CCCN(CCC)CCCNC(=O)C1CCN(c2nc3ccc(CC)cc3s2)CC1,x,x,5.8µM*,x,5.17µM*,x
COc1cc2[nH]c(=O)c(C(=O)NCc3ccc(C)cc3)c(O)c2cc1OC,5.8%,5.0%,u,x,u,-16.9
COc1cc(C(=O)OCC(=O)N2CCN(S(=O)(=O)c3ccc(C)cc3C)CC2)c([N+](=O)[O-])cc1OC,-5.8%,-4.3%,u,-6.5%,20.6µM*,0.0
CC1=C(C(=O)Nc2ccc(C)cc2C)C(c2ccc(Cl)cc2)n2nc(C(=O)OC(C)C)nc2N1 (configuration not stated),2.1%,-4.7%,u,2.9%,16.4µM*,6.5
O=S1(=O)CCO[C@H]2Cc3ccccc3[C@H]2N1Cc1ccc(Cl)cc1,-1.9%,1.5%,u,-1.8%,u,17.7
COc1ccc(CNC(=O)c2ccc(-c3nc(CSc4ccccc4)c(C)o3)cc2)c(OC)c1,x,x,-3.3%,x,-27.3%,x
Cn1c(Sc2ccc(C(=O)O)cc2[N+](=O)[O-])nnc1-c1ccccc1,3.1%,8.2%,20.6µM*,3.0%,u,10.5
CC1CCN(CC(=O)Nc2cccc(C(=O)Nc3cccc(C(F)(F)F)c3)c2)CC1,16.4µM*,23.1µM*,u,-10.6%,16.4µM*,-74.9*
